Measured values as given in PubChem BioAssay AID1845226 (National Center for Advancing Translational Sciences (NCATS), 2023).
Inconclusive results are not listed. Where a call stands in place of a potency, no number is given. Activity calls are given as the source filed them. The call rests on the fitted dose curve; in most records, active means well fitted inhibition curve with a large enough effect; inconclusive means small, poorly fitted or top-dose-only effect; inactive means no such curve, though single readings can be large or run the other way.

assay: Confirmatory fluorescence-based thiol-reactive (MSTI) qHTS assay for identification of artifact compounds; conditions: MSTI thiol-reactivity probe, 1 h; series mostly up to 39.2 µM
Outline: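 Thiol reactivity read as MSTI fluorescence (Ex/Em 525/598 nm) after 1 h at room temperature in PBS pH 7.4 with 2% DMSO, MSTI 4 uM. Data normalised to Acetyl-MSTI and MSTI control wells, 4-parameter Hill fit.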
Potency means the concentration at half of the fitted maximal effect.

SMILES | Potency
COc1ccc(NC(=O)N2CCc3c(sc4c3CCCC4)C2c2ccccc2OC)cc1 (stereo not given) | inactive
O=S(=O)(O)c1ccc(N=Nc2c(O)ccc3cc(S(=O)(=O)O)ccc23)cc1 | 6.12 µM (active)
O=C(O)c1c(CNCc2cccc(F)c2)c2ccccc2n1Cc1ccccc1 | inactive
O=C(CSc1nccn1C1CCCC1)Nc1ccc(C(F)(F)F)cc1 | inactive
c1coc(-c2nc3cc4ccccc4cc3nc2-c2ccco2)c1 | 0.97 µM (active)
COc1ccc(-c2cc(C(F)(F)F)n3nc(-c4ccc(Cl)cc4)cc3n2)cc1OC | inactive
CCOC(=O)c1sc2cccc(F)c2c1S(=O)(=O)NCc1ccccc1Cl | inactive
COC(=O)c1ccc2nc(C)cc(Nc3ccc(O)cc3)c2c1 | inactive
O=c1cc(-c2cc(O)c(O)c(O)c2)oc2cc(O)cc(O)c12 | 12.2 µM (active)
CCOc1ccc(C(=O)N2CCC(c3nc(-c4ccc(S(=O)(=O)N5CCCC5)cc4)no3)CC2)cc1 | inactive
Cc1ccccc1C(=O)N1CCc2cc(-c3nc(NC(=O)Cc4ccccc4)sc3C)ccc21 | inactive
Cc1ccc(NS(=O)(=O)c2cc3c(cc2N2CCC2)NC(=O)CC3)cc1C | inactive
COc1ccc(C(=O)O)cc1Nc1nc2ccc(C)cc2n2cnnc12 | inactive
COc1ccc(OCc2nnc(-c3ccccc3)o2)cc1 | inactive
CC(=O)O[C@H]1C[C@@H]2CC[C@@H]3[C@H](CC[C@@]4(C)[C@H]3C[C@H](N3CC[N+](C)(C)CC3)[C@@H]4OC(C)=O)[C@@]2(C)C[C@@H]1N1CC[N+](C)(C)CC1 | inactive
COc1ccc(/C=C/c2cc(O)cc(O[C@H]3OC(CO)C(O)C(O)C3O)c2)cc1 (stereo not given in full) | inactive
Cc1cc(C)cc(NC(=O)CSc2oc(-c3cccs3)nc2S(=O)(=O)c2ccccc2)c1 | inactive
Clc1ccccc1CNc1ncnc2nc[nH]c12 | inactive
O=C(CNC(=O)C(c1ccccc1)c1ccccc1)OCC(=O)c1ccc2ccccc2c1 | inactive
CCN(CC)c1ccc(-c2nc(-c3ccccn3)no2)cc1[N+](=O)[O-] | inactive
CC/C=C/C/C=C/C/C=C/CCCCCCCC(=O)OCC | inactive
CCOC(=O)C1CCN(c2nc3ccccc3nc2Cl)CC1 | inactive
CCCC(N[C@@H](C)C(=O)N1[C@H](C(=O)O)C[C@@H]2CCCC[C@@H]21)C(=O)OCC (stereo not given in full) | inactive
CCOC(=O)c1c(C)c(C(=O)NCc2ccc(Cl)cc2)c(C)n1CC | inactive
CSc1ncc(C(=O)NCc2ccccc2)c(-c2ccccc2)n1 | inactive
O=C(COc1ccccc1Cl)NCC1(N2CCOCC2)CCCCC1 | inactive
CCOC(=O)CN(Cc1ccccc1)C(C(=O)NC1CCCCC1)c1ccc(C)cc1 (stereo not given) | inactive
COc1ccc(-c2[nH]ncc2C(=O)NCc2cccc(OC)c2)cc1 | inactive
COc1ccc(-c2coc3cc(O)ccc3c2=O)c(OC)c1O | inactive
O=C(NCCSc1c(-c2ccc(Br)cc2)[nH]c2ccccc12)c1ccc(S(=O)(=O)N2CCOCC2)cc1 | inactive
